Measurements: PubChem BioAssay AID504339 (National Center for Advancing Translational Sciences (NCATS), 2011)
Hit rate of the full screen: of about 390,000 compounds, about 17,000 (4.4%) were called active. About 8% were inconclusive and are not listed. This excerpt belongs to a sample that is enriched for actives. Values without a mark were called inactive. Calls follow the shape of the dose curve; as a rule, active = well fitted inhibition curve with a large enough effect; inconclusive = small, poorly fitted or top-dose-only effect; inactive = no such curve, though single readings can be large or run the other way.

These molecules were tested against Lysine-specific demethylase 4A (Homo sapiens) (UniProt O75164) (assay: qHTS Assay for Inhibitors of JMJD2A-Tudor Domain). Settings: AlphaScreen JMJD2A-Tudor / H3K4me3 peptide binding; series mostly up to 114 µM; activity change, negative = inhibition: at the top concentration.
% is scaled to controls: 0 for no effect and ±100 for the full control effect; potency is read from the fitted curve at half-maximal effect.
Also: nearly all actives have a fitted effect of over 50% in size.

Sequence of Lysine-specific demethylase 4A (Homo sapiens) (O75164 whole entry, looked up, the tested form may be a part): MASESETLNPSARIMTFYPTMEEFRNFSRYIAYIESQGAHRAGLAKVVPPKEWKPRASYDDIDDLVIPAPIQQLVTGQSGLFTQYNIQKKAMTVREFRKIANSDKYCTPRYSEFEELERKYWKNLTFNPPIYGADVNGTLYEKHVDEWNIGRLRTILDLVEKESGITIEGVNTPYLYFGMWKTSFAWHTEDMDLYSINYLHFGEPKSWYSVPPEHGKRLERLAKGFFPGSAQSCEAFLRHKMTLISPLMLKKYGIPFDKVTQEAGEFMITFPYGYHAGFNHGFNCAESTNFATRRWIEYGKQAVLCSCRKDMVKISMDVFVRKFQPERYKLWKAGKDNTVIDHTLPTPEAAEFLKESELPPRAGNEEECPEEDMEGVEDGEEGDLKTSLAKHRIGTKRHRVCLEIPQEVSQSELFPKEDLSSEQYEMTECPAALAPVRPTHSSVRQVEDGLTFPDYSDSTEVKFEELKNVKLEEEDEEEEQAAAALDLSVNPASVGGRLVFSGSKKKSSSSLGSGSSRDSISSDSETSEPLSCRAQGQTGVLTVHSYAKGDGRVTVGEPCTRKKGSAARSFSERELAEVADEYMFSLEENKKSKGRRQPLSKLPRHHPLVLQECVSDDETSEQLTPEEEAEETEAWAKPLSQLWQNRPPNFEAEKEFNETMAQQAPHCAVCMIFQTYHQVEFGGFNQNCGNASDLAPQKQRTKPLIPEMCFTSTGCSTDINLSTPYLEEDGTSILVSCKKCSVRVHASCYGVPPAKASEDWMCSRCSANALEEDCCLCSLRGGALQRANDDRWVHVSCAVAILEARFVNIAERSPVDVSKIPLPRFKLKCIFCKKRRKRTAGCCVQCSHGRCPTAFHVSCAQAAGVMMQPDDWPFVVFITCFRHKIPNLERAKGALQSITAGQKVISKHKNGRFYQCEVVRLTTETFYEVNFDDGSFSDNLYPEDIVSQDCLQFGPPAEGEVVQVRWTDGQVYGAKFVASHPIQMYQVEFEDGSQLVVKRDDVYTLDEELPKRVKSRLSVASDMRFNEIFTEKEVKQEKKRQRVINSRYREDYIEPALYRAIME

First: O=C(COc1ccccc1)NCc1ccc2c(c1)CCN2C(=O)c1ccc(F)cc1
Second: O=C(CSc1nccn1Cc1ccc(Cl)cc1)NCc1ccccc1
The “activity change, negative = inhibition” value of the first is higher: -14% for the first, -23.4% for the second.

First: COc1ccc(-c2c(C)nn3c(N4CCC(C(=O)NCCC(C)C)CC4)cc(C)nc23)cc1OC
Second: COc1cc(OC)c(NC(=O)c2c3c(nn2C)-c2ccccc2SC3)cc1Cl
The “activity change, negative = inhibition” value of the first is higher: 0.337% for the first, -12.3% for the second.

First: COc1ccccc1CNc1nc2ccc(Cl)cc2n2cnnc12
Second: COc1ccc(CNC(=O)c2cc3c(-c4ccccc4F)nn(C)c3s2)c(OC)c1
The “activity change, negative = inhibition” value of the first is higher: 0.336% for the first, -20.3% for the second.

Compared with `COc1ccc(-n2c(=O)[nH]c3cc(C(=O)NCCc4ccc(OC)c(OC)c4)ccc3c2=O)c(OC)c1`, `COc1ccc(OC)c(CCNC(=O)c2nn(C)c3c2CS(=O)(=O)c2ccccc2-3)c1` is lower in “activity change, negative = inhibition” value: 4.2% for the first, -15.8% for the second.

Compared with `Cc1cc(C)c(-c2n[nH]c3c2C(c2ccccc2F)N(CCO)C3=O)c(O)c1` (stereo unspecified), `COc1ccccc1CNS(=O)(=O)c1cc(Br)cc2c1N(C(C)=O)C(C)C2` (stereo unspecified) is lower in “activity change, negative = inhibition” value: -1.26% for the first, -4.44% for the second.

Going from `COc1ccc(CNC(=O)Cn2nnc(-c3ccc(S(C)(=O)=O)cc3)n2)cc1` to `COc1ccc(S(=O)(=O)NCc2ccc(C(=O)N(C)Cc3ccco3)cc2)cc1`, the “activity change, negative = inhibition” value falls from -16.8% to -22%.

Going from `CCn1cc2nc(SCc3ccccc3Cl)n(CCc3ccccc3)c(=O)c2n1` to `CCCCNC(=O)CSc1nccn1Cc1ccccc1`, the “activity change, negative = inhibition” value falls from -12.3% to -23.6%.

Going from `O=C(c1cccc(Br)c1)N1CCN(Cc2cc(=O)n3nc(-c4ccccc4)sc3n2)CC1` to `Cc1ccc(-c2nn3c(=O)cc(CN4CCN(C(=O)Nc5cccc(C(F)(F)F)c5)CC4)nc3s2)cc1`, the “activity change, negative = inhibition” value rises from -10.7% to -8.77%.

First: COCCCNC(=O)c1c(NC(=O)c2cc(=O)c3cc(C)c(C)cc3o2)sc2c1CCCC2
Second: CCC1CCCCN1S(=O)(=O)c1ccc(NC(=O)c2cc(=O)c3ccccc3o2)cc1 (stereo unspecified)
The “activity change, negative = inhibition” value of the first is higher: -1.74% for the first, -13.5% for the second.

Going from `COc1ccc(N(C(=O)c2cccnc2)S(=O)(=O)c2ccc(OC)c(OC)c2)cc1` to `COc1cccc(CNC(=O)C(NS(=O)(=O)c2ccc3nc(C)sc3c2)C(C)C)c1` (stereo unspecified), the “activity change, negative = inhibition” value rises from -16.9% to 2.32%.

Going from `O=C(c1cccnc1)N(Cc1ccccc1)C(=O)c1cccnc1` to `O=C(NCc1cccnc1)C(=O)NCC(c1cccnc1)N1CCN(c2ccccc2)CC1` (stereo unspecified), the “activity change, negative = inhibition” value rises from -11% to 10.9%.

Compared with `COc1ccc(C(F)(F)F)cc1NC(=O)c1sc2nc(-c3cccs3)ccc2c1N`, `COc1ccccc1C(=O)OCc1cc(=O)n2nc(-c3cccs3)sc2n1` is lower in “activity change, negative = inhibition” value: -4.5% for the first, -26.7% for the second.

First: CCOC(=O)N1CCN(CCC(=O)Nc2cc(OC)ccc2OC)CC1
Second: CCOC(=O)N1CCN(C(=O)C2CCN(S(=O)(=O)c3cc(Cl)ccc3OCC)CC2)CC1
The “activity change, negative = inhibition” value of the first is lower: -18.9% for the first, -10.4% for the second.

First: CC(C)(C)c1ccc(C(=O)NCC(c2ccco2)S(=O)(=O)c2ccc(F)cc2)cc1 (stereo unspecified)
Second: Cc1ccc(C)c2sc(NC(=O)c3ccc(S(=O)(=O)N4CCCC4)cc3)nc12
The “activity change, negative = inhibition” value of the first is lower: -9.42% for the first, -7.14% for the second.

Compared with `Cc1cc2c(cc1C)C(c1cccc(OC(C)C)c1)CC(=O)N2` (stereo unspecified), `COc1cc(Br)cc2cc(S(=O)(=O)c3ccccc3)c(=O)oc12` is lower in “activity change, negative = inhibition” value: -5.14% for the first, -8.42% for the second.

Compared with `O=C(Cn1nc(C(F)(F)F)c2c1CCCC2)Nc1ccc(Cl)cc1`, `O=C(Cn1ncc(N2CCCC2)c(Br)c1=O)c1ccc(Cl)cc1` is lower in “activity change, negative = inhibition” value: 9.28% for the first, -11.7% for the second.

First: CN(C(=O)CN1C(=O)/C(=C/c2ccc(Cl)cc2)SC1=S)C1CCS(=O)(=O)C1 (stereo unspecified)
Second: O=C(Cc1ccc(Cl)cc1)NC1CCS(=O)(=O)C1 (stereo unspecified)
The “activity change, negative = inhibition” value of the first is higher: -0.694% for the first, -19.2% for the second.

Going from `Cc1c(NS(=O)(=O)c2ccc(NC3CCCC3)c([N+](=O)[O-])c2)c(=O)n(-c2ccccc2)n1C` to `COc1ccc(NC(=O)CN(C)C(=O)c2ccc(NC3CC3)c([N+](=O)[O-])c2)cc1`, the “activity change, negative = inhibition” value falls from -19.9% to -29.9%.

First: CC(C)CCNC(=O)CSc1nc2ccccc2nc1Cc1ccc(Cl)cc1
Second: CCOc1ccc(Nc2ncnc3scc(-c4ccc(OC)cc4)c23)cc1
The “activity change, negative = inhibition” value of the first is lower: -8.77% for the first, -0.662% for the second.

`CCn1c(C)c(C)c2cc(C(=O)NCCc3cc(OC)ccc3OC)ccc21` was tested, and the Potency was 35.5 µM (active).
For `COc1ccc(N(Cc2ccc(N(C)C)cc2)C(=O)c2ccc(S(C)(=O)=O)cc2)cc1`, the Potency was 63.1 µM (active).
`O=C(c1cccnc1)N(c1cc2sc(=O)oc2c2ccccc12)S(=O)(=O)c1ccccc1` was tested, and the Potency was 25.1 µM (active).
With `CCOC(=O)N1CCN(C(=O)C2CCN(Cc3ccc(OC)cc3OC)CC2)CC1` the Potency was 1 µM (active).
`O=C(Cn1nc(CNc2ccc(Cl)cc2)[n+]2c1CCCCC2)c1ccc(Cl)cc1` was tested, and the Potency was 44.7 µM (active).
`CC(C(=O)NC1CCS(=O)(=O)C1)N1C(=O)/C(=C/c2ccc(Cl)cc2)SC1=S` (stereo unspecified) was tested, and the Potency was 56.2 µM (active).
With `Cc1cc(C=O)c(C)n1-c1ccc(NC2CCCCC2)c([N+](=O)[O-])c1` the Potency was 17.8 µM (active).
For `COC(=O)CCSc1nccn1Cc1ccccc1`, the Potency was 35.5 µM (active).
